Only some compounds are listed: those with a hit (about 19% of all), similar ones and a draw of the others.
TDP1 block: inhibitors of human tyrosyl-DNA phosphodiesterase TDP1 | Potency, µM (highest dose often 130 µM), inactives show at the top dose activity change, negative = inhibition, usual class: inhibitors | Q9NUW8 | AID 485290 | 0.28% of 350,000 active | recombinant TDP1, AlphaScreen DNA substrate cleavage; note: potency is the fitted concentration of half-maximal effect; nearly all actives have a fitted effect of over 40% in size
Target sequence (Q9NUW8 whole entry, looked up): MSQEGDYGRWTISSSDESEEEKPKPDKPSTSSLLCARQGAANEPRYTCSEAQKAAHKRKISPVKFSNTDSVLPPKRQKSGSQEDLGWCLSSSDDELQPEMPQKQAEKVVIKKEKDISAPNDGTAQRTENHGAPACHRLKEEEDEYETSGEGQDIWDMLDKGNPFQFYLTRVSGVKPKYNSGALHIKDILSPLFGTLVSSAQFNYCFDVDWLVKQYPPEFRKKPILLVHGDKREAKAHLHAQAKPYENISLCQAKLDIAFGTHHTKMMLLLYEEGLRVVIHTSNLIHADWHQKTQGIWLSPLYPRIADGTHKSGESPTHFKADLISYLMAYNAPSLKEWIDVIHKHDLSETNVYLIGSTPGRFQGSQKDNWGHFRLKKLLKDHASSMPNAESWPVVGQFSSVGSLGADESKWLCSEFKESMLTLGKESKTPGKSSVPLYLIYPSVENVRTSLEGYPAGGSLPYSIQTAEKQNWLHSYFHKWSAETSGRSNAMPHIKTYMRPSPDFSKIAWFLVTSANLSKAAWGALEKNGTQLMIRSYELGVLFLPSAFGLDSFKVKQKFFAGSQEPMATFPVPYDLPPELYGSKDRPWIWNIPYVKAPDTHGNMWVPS
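Tdp1 1 nM final; 15 min RT w/ cpd; substrate 15 nM, 5 min; beads 10 ug/ml, 10 min; AlphaScreen read. Neg ctrl: no enzyme.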
ELG1 DNA repair: ELG1-dependent DNA repair inhibition; 2.3% of 330,000 active; HEK293T ELG1-luciferase reporter, luminescence, 16 h; DNA damage induced by 5-fluorouridine; Potency, µM (titrated, usually from 46.1 µM), for inactives: at the top dose activity change, negative = inhibition, usual class: inhibitors; note: potency is the fitted concentration of half-maximal effect; nearly all actives have a fitted effect of over 55% in size
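Overnight (16 hr) co-exposure of 2,000 cells/well to 5-fluorouridine and compound at 37 °C preceded detection. Luciferase was quantified via ONE-Glo luminescence; loss of signal denotes inhibition.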
DT40 TDP1 CPT: growth inhibition of DT40 Tdp1-/-;hTDP1 cells with camptothecin (screen for TDP1 inhibitors). chicken DT40 Tdp1-/-;hTDP1 cells + 20 nM CPT, ATP luminescence, 48 h. Potency, µM (series often up to 46.2 µM), inactives show top-dose activity change, negative = growth inhibition, usual class: inhibitors. 12% of 420,000 active. AID 686979; note: potency is the fitted concentration of half-maximal effect; nearly all actives have a fitted effect of over 55% in size
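Cell growth measured by CellTiter-Glo luminescence after a minimum 48 h, 37 C compound exposure with 20 nM CPT in Tdp1-knockout DT40 cells stably expressing hTDP1, seeded 400/well; qHTS titration format.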
IL-1B inflam inh: blocks inflammasome-driven IL-1 beta release. activity change, % at 57.5 µM. 4.7% of 360,000 active. THP-1 LPS/ATP IL-1B secretion, AlphaLISA, 16 h; active compounds read low; in the data active = activity change below about -50%; inconclusive = mostly about -30% to -49%
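Secreted IL-1B measured by AlphaLISA bead assay after 16 h compound exposure of THP-1 cells; compounds (final up to 57.5 uM) added 1 h before LPS (250 ng/mL) and ATP (1.25 mM) stimulation; lower signal means less secretion.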
DT40 TDP1 no CPT: qHTS for Inhibitors of human tyrosyl-DNA phosphodiesterase 1 (TDP1): qHTS in cells in absence of CPT; DT40 Tdp1-/- hTDP1 cells, no CPT, ATP luminescence, 48 h; Potency, µM (series often up to 46.2 µM), for inactives: at the top dose activity change, negative = growth inhibition, most hits filed as inhibitors; 15% of 420,000 active; note: potency is the fitted concentration of half-maximal effect; nearly all actives have a fitted effect of over 55% in size
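Readout: luminescence from CellTiter-Glo after 30 min in the dark at RT. Cells: DT40 Tdp1-/- with stable hTDP1, 400/well. Exposure: compounds alone, ≥48 hr, 37 °C.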
Giardia kill: Giardia lamblia killing; activity change, % at 7.66 µM, hits read low; 0.15% of 340,000 active; Giardia lamblia trophozoite viability; in the data active = activity change below about -80%; inconclusive = between about -30% and that limit;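 note: parasites exposed to compound for two days anaerobically before the ATP read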
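Trophozoite viability was measured as ATP-dependent luminescence, read 15-30 min after reagent addition. Before that, parasites at 100 cells/well were exposed to compounds for 48 h, anaerobically, at 37 deg C.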
* marks the source's active call; other numbers are inactive results; ? = inconclusive; . = not tested or not shown; ! = not active in a repeat; [ ] = remark or other dose. Unless noted, calls come from the whole dose curve; as a rule, active = well fitted curve in the direction sought with a large enough effect; inconclusive = small, poorly fitted or top-dose-only effect, or another doubt; inactive = no such curve, though single readings can be large; an effect the other way counts as inactive or inconclusive. % is set by controls: 0 for no effect and ±100 for the full control effect.

SMILES	TDP1 block	ELG1 DNA repair	DT40 TDP1 CPT	IL-1B inflam inh	DT40 TDP1 no CPT	Giardia kill
CCN1CCN(Cc2ccc(NC(=O)c3cc(NC(=O)c4cc(-c5ccc(OC)cc5)n[nH]4)cc(OC)c3)cc2C(F)(F)F)CC1	6.2%	13.9%	?	-0.1	4.61µM*	-12.8
C/C(=N\NC(=O)c1ccc([N+](=O)[O-])cc1Cl)c1ccccc1	4.9%	?	?	24.5	?	-5.6
COC(=O)CC1Oc2ccccc2-n2cc(-c3ccc(Cl)cc3)nc21 (stereo not given)	4.5%	.	7.31µM*	.	1.84µM*	.
CCOC(=O)[C@@H]1CSCCS(=O)(=O)N1	.	.	11.6µM*	-0.4	18.4µM*	-16.4
COCCn1c(=O)[nH]c2cc(C(=O)N3CCN(c4cccc(C)c4C)CC3)ccc2c1=O	8.4%	-11.0%	14.6µM*	-26.6	20.6µM*	-12.3
Cc1ccc(NC(=O)CN2C(=O)CC(c3ccc(F)cc3)=Nc3ccccc32)cc1F	4.5%	.	11.6µM*	.	11.6µM*	.
Cc1c(Cl)cccc1N=C(N)N=C(N)N	6.0%	-5.6%	?	-5.1	23.1µM*	-16.0
CC(=O)Nc1ccc(-c2ccnc3c2CC(C(=O)Nc2ccccc2)O3)cc1 (stereo not given)	.	.	4.61µM*	-26.0	5.8µM*	.
O=C1N=C(N2CCN(c3ccccc3)CC2)S/C1=C\c1cn[nH]c1-c1ccccc1	-2.7%	4.61µM*	20.6µM*	-18.7	13µM*	-2.0
COc1ccc(-c2cn(Cc3ccc4ccccc4c3)nn2)cc1	.	?	?	17.4	-17.1%	0.3
COc1ccc(C(=O)N2CCC(c3c[nH]c4ccccc34)(c3c[nH]c4ccccc34)CC2)cc1	10.1%	.	?	.	?	.
O=C(O)c1ccccc1-c1csc(-c2ccccc2)n1	6.0%	?	3.9%	23.1	-15.6%	39.0
COc1ccc(NC(C)C(=O)Nc2cc(C(F)(F)F)ccc2N2CCOCC2)c(OC)c1 (stereo not given)	14.1%	1.6%	?	-24.0	23.1µM*	-16.5
CC(=O)NC1=CC(=O)c2nonc2C1=O	.	.	0.0794µM*	.	?	2.7
Cc1cnc(NS(=O)(=O)c2ccc(N)cc2)nc1-c1ccccc1O	.	.	0.4%	-26.7	11.7%	.
CCCCC/C=C\C[C@@H]1O[C@H]1/C=C/C(O)C/C=C\CCCC(=O)O (stereo not given in full)	4.4%	.	.	.	.	.
CC(=O)NC1C(=O)N=C(SCC(=O)NCc2ccccc2)NC1=O (stereo not given)	25.1µM*	-2.5%	3.3%	-3.4	-5.6%	-8.0
COc1cccc(Cn2c(=O)c(-c3cc(F)cc(F)c3)nc3cnc(N(C)C)nc32)c1	.	.	6.9%	.	-1.6%	.
CCc1nc2ccc(C(=O)N(CC)CCN(C)C)cn2c1N(C)Cc1ccc(OC)cc1	.	.	-16.9%	-23.7	-18.4%	.
CC1(C)SC2C(NC(=O)Cc3ccccc3)C(=O)N2C1C(=O)O (stereo not given)	-9.6%[56.1 µM]	.	-21.3%	.	3.7%	.
CN1CCN(c2cc3c(c4c2[nH]c2ccccc24)C(=O)CC(C)(C)C3)CC1	3.9%	-10.8%	?	-64.7*	16.4µM*	-11.6
Cc1ccc(C(=O)Nc2ccc(S(=O)(=O)N(Cc3ccccc3)c3ccccc3)cc2)cc1	-4.7%	.	16.4µM*	.	23.1µM*	.
CC(=O)Nc1ccc(Nc2nc(-c3ccccc3)nc3ccccc23)cc1	-2.7%	?	18.4µM*	?	23.1µM*	13.5
Cc1cc(C)nc(N2CCC(C(=O)Nc3ccc(Oc4ccccc4)cc3)CC2)n1	-5.6%	-7.3%	5.8µM*	22.7	8.2µM*	1.5
COCCN(Cc1cc2cccc(C)c2[nH]c1=O)C(=O)c1ccccc1	1.1%	0.6%	-12.4%	15.4	-2.4%	-6.5
SMILES	TDP1 block	ELG1 DNA repair	DT40 TDP1 CPT	IL-1B inflam inh	DT40 TDP1 no CPT	Giardia kill
Cc1ccccc1/C=N/n1c(-c2ccccn2)n[nH]c1=S	4.1%	4.5%	15.0%	24.2	-3.1%	-5.2
NS(=O)(=O)c1ccc(NC(=O)CN2CCCCC2)cc1	-1.9%	18.4%	-11.6%	-2.6	0.8%	1.6
COc1ccc2[nH]c(=O)c(CN(c3ccc(C)c(C)c3)S(C)(=O)=O)cc2c1	4.6%	?	-22.4%	-9.1	-26.7%	0.2
CC(O)(c1cccc(F)c1)c1nc(-c2cccc(C(=O)O)c2)cs1 (stereo not given)	.	.	-1.0%	19.1	-1.4%	.
Cc1cc(C)c2c(N)c(-c3nnc(SCc4ccc(Cl)cc4)n3C)sc2n1	1.4%	-12.6%	-4.3%	23.3	?	-2.0
COc1cccc(C2=NOC(C(=O)Nc3cc(C)nn3-c3ccccc3)C2)c1OC (stereo not given)	0.0%	23.1µM*	?	2.2	?	0.8
Cc1ccccc1NC(=O)CSc1n[nH]c(-c2ccccn2)n1	4.0%	?	18.4µM*	152.4	?	2.2
COC(=O)/C=C1\OCc2cc(OC)c(OCc3ccccc3)cc21	.	.	?	2.5	20.6µM*	.
COC(=O)c1c(-c2cccs2)csc1NC(=O)COc1ccccc1	-13.0%	.	16.4µM*	.	20.6µM*	.
Fc1ccc(COc2ccccc2C(=S)N2CCCC2)cc1	-2.6%	3.7%	?	?	?	-18.2
Cn1cccc1C(=O)N1CCC2(CC1)CN(c1ccccn1)C2	.	.	-19.8%	.	?	.
C/C=C(\C=C\[C@@H](C)C/C=C/CC/C=C/C=C\C[C@@H](OC)/C(C)=C\C=C(C)C)CC(=O)O	5.6%	.	.	.	.	.
O=C(/C=C/c1ccccc1)c1ccccn1	-13.7%	?	23.1µM*	-12.5	16.4µM*	-21.9
CCN(CC)CCCNC(=O)c1cc2c(Cl)nc3ccccc3c2s1	-1.1%	0.0%	18.4µM*	?	?	21.2
COc1ccc(C)cc1NC(=O)Nc1ccc(C(=O)N2CCCC2)cc1	4.0%	?	25.9µM*	?	?	4.5

Bioassay records (PubChem)
